An excerpt weighted towards active compounds, which were near 3.7% of everything screened.
S2 tox: Viability Counterscreen for Primary qHTS for Inhibitors of ATXN expression | AID 651635, 2014 | S2 cells (HEK-293 line with an ATXN2-luciferase reporter) viability, CellTiter-Fluor protease fluorescence, 24 h | Potency, µM (titrated, usually from 56.7 µM), hits mostly cytotoxic | hit rate 0.49% among 400,000; note: nearly all actives have a fitted effect of over 40% in size
TGFb SMAD3 inh: qHTS for Inhibitors of TGF-b; HepG2 CAGA-GFP TGF-b/SMAD3 reporter, GFP fluorescence, 18 h; TGF-beta stimulated, 500 pg/mL final; Potency, µM (titrated, usually from 46.1 µM), inactives show at the highest dose activity, negative = inhibition, actives largely listed as inhibitors; hit rate 1.2% among 410,000; note: % is set by controls: 0 for no effect and ±100 for the full control effect; nearly all actives have a fitted effect of over 65% in size
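Per well, imaged GFP fluorescence of HEPG2 CAGA-GFP cells gives the signal; cells get compound, then TGF-beta (500 pg/mL final), 18 h at 37 degrees C; %Activity versus -TGF-beta and +DMSO controls.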
GLP1R ag: qHTS of GLP-1 Receptor Agonists. HEK293 GLP-1R CRE-luciferase, luminescence, 4-6 h; cells express a hypersensitive GLP-1R form. Glucagon-like peptide 1 receptor (Homo sapiens), P43220. hit rate 0.007% among 380,000. Potency, µM (top dose mostly 45.6 µM), inactives show at the top dose activation, hits mostly activators; note: % of control where 0% means no effect
Target sequence (P43220 whole entry, looked up): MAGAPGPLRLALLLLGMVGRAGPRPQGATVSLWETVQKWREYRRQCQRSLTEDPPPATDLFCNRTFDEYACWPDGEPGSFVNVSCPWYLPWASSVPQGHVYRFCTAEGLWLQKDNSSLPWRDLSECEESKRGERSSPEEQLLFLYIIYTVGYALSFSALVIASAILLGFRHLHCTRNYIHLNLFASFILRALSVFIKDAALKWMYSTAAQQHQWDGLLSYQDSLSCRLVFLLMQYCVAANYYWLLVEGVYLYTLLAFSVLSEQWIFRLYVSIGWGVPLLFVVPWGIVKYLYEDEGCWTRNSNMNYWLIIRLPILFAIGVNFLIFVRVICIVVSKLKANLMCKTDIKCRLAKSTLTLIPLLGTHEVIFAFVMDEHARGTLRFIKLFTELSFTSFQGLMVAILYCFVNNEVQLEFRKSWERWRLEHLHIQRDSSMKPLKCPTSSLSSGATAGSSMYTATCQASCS
ATXN2 expr inh: Primary qHTS for Inhibitors of ATXN expression. Potency, µM (highest dose often 57 µM), without a hit: at the highest dose activity change, negative = inhibition, hits mostly inhibitors. AID 1745845, 2022. HEK-293 ATXN2-luciferase reporter, luminescence, 24 h. hit rate 0.72% among 360,000; note: % is set by controls: 0 for no effect and ±100 for the full control effect; nearly all actives have a fitted effect of over 55% in size
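qHTS (up to 57 uM final) was run with 24 h compound exposure of reporter cells at 37 °C. Each well was multiplexed: SteadyGlo luminescence measured ATXN2-luciferase expression after a fluorogenic Gly-Phe-AFC viability readout (25 uM final).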
GLP-1R inv ag: qHTS of GLP-1 Receptor Inverse Agonists (Inhibition Mode); Glucagon-like peptide 1 receptor (Homo sapiens), P43220; AID 624417, 2012; Potency, µM (series often up to 38.3 µM), inactives show at the top dose activity change, negative = inhibition, most hits filed as inhibitors; HEK293 GLP-1R CRE-luciferase, luminescence, 24 h; GLP-1R form is constitutively active; hit rate 1.6% among 410,000; note: % is set by controls: 0 for no effect and ±100 for the full control effect; nearly all actives have a fitted effect of over 55% in size
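Readout was luciferase luminescence, measured 12 min after detection reagent at room temperature. Beforehand, GLP-1R reporter HEK293 cells had sat 12 h, then received compounds for 24 hr at 37 deg C.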
HepG2 viability: qHTS for Inhibitors of TGF-b: Cytotox Counterscreen | HepG2 CAGA-GFP viability, ATP luminescence, 18 h | Potency, µM (doses to about 46.1 µM), for the others: at the top dose activity change, negative = cytotoxicity, most hits filed as cytotoxic | hit rate 0.76% among 410,000 | AID 588856, 2011
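HepG2 CAGA-GFP cells (1000/well, DMEM with 1% FBS) received compound, then TGF-beta at 500 pg/mL final, and were incubated 18 hours at 37 degrees C. Viability was read by CellTiter-Glo luminescence. Media-only wells were set as complete cell-killing and DMSO as no toxicity.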
* = called active by the depositor; i = inactive; ? = inconclusive; . = no result shown; [ ] = another dose, or the depositor's remark. Calls come from the whole dose curve; as a rule, active = well fitted curve in the direction sought with a large enough effect; inconclusive = small, poorly fitted or top-dose-only effect, or another doubt; inactive = no such curve, though single readings can be large; an effect the other way counts as inactive or inconclusive. Potency is the fitted concentration of half-maximal effect.

SMILES	S2 tox	TGFb SMAD3 inh	GLP1R ag	ATXN2 expr inh	GLP-1R inv ag	HepG2 viability
COc1cccc(-c2cnc3c(NC(C)=O)cc(-c4cccc(C(=O)NCCN(C)C)c4)cn23)c1	?	?	15%	?	?	13µM*
COc1ccc(Nc2cc(=O)n(C3CCCCC3)c(=O)[nH]2)c(OC)c1	i	-15%	-14%	-11%	?	6%
O=C(Nc1ccccc1-c1ccccc1)C1CCCC1	?	-15%	10%	-6%	?	1%
CC(C)c1c(C(=O)NCC2(N3CCCCC3)CCCC2)cnn1-c1nccc(-c2ccco2)n1	i	.	.	.	.	.
Cc1cccc(Cn2cccc2CNS(=O)(=O)c2ccc(C)c(C)c2)c1	i	18µM*	.	?	?	-106%
C#Cc1cccc(C(=O)NCc2nc(-c3ccccc3NC(C)=O)oc2C)c1	i	.	.	.	.	.
COc1ccccc1N1CCN(Cc2nc(N)nc(Nc3ccc(C)c(Cl)c3)n2)CC1	i	?	-24%	-14%	2.2µM*	-45%
Clc1ccc(CN2CCC(c3nc4ccc(Cl)cc4[nH]3)CC2)cc1	?	?	-39%	?	7.9µM*	-61%
CCc1ccc(C2c3c(-c4ccccc4O)n[nH]c3C(=O)N2Cc2ccncc2)cc1 (stereo not given)	25µM*	?	.	-19%	?	-43%
Cc1cc(-c2ccnc(-n3ncc(C(=O)N(C)CC(O)c4ccccc4)c3C)n2)c(C)s1 (stereo not given)	i	.	.	.	.	.
COc1ccc2c(c1)CCc1c(C(=O)N3CCOCC3)noc1-2	i	9%	-2%	18%	?	3%
Cc1oc(C(C)(C)C)cc1C(=O)N1CCN(C(c2ccccc2)c2ccccc2)CC1	i	?	1%	-27%	7.9µM*	-1%
Cn1sc2ccccc2c1=O	.	?	1%	28µM*	12%	-111%
COc1ccccc1C(=O)Nc1ccc(N2CCN(Cc3ccccc3)CC2)cc1	i	1%	-2%	-3%	11µM*	-4%
CC(C)c1ccc(C2=NC(c3ccncc3)=Nc3ccc(F)cc3N2)cc1	i	5%	.	5%	4%	-4%
CCOc1ccc(NCc2cccn2-c2nnc(N3CCC(C(=O)NCCCN4C(C)CCCC4C)CC3)s2)cc1 (stereo not given)	i	-1%	-1%	-1%	?	-28%
OC[C@@H]1CN(Cc2ccccc2)C[C@H](n2cnc3c(NC4CC4)ncnc32)O1	i	5%	-1%	6%	4%	0%
CCOC(=O)c1ccc(NC(=O)c2cc3c(n(-c4ccc(C)cc4)c2=O)CC(C)(C)CC3=O)cc1	i	?	0%	5%	2%	-22%
COCc1cc(=O)[nH]c(SCCS(=O)(=O)c2ccc(Cl)cc2Cl)n1	.	?	-3%	20µM*	?	-39%
FC(F)(F)c1cc(CCN2C(=S)NC[C@@H]2Cc2ccccc2)cc(C(F)(F)F)c1	.	?	4%	?	7.9µM*	-72%
CCOc1ccc(OCc2cccc(C(=O)N/N=C/c3cccnc3)c2)cc1	i	11%	15%	2.1µM*	-72%	-38%
COc1ccccc1/C=c1/[nH]c(=O)/c(=C\c2ccccc2OC)[nH]c1=O	.	?	.	.	.	-16%
O=C(CCCN1C(=O)/C(=C/c2cccc(Br)c2)SC1=S)Nc1ccccn1	?	-12%	-14%	10µM*	0%	-18%
COc1ccc(-n2nc(C(=O)NCCc3ccc(OC)c(OC)c3)c3c4ccccc4n(C)c3c2=O)cc1Cl	i	-5%	.	8%	8%	-28%
O=C(C1CCC1)N1CCCc2cc(S(=O)(=O)Nc3ccc(F)cc3)ccc21	i	-26%	.	-16%	?	-5%
SMILES	S2 tox	TGFb SMAD3 inh	GLP1R ag	ATXN2 expr inh	GLP-1R inv ag	HepG2 viability
CCCCCCN1C[C@@H](n2cc(-c3ccc(F)cc3)nn2)[C@H](O)C[C@@H]1c1ccc(OC)cc1	.	?	-2%	?	3.2µM*	-91%
COc1ccc(-c2cccc3c2C2CC3CCN2C(=O)OCc2ccccc2)cc1 (stereo not given)	i	?	-1%	2%	22µM*	-29%
COc1ccc(CNC(=O)CN2CCC(C(=O)c3ccc(OC)cc3)CC2)cc1	?	-17%	-6%	-32%	10µM*	-26%
O=C1CS(=O)(=O)N(Cc2ccc(F)cc2)c2ccccc21	i	?	-4%	-3%	-23%	-5%
COc1ccc(/C=C/C(=O)c2ccc(O)cc2)cc1COc1ccc(F)cc1	i	?	-8%	?	0%	16µM*
COc1ccc(-n2c(CNC(=O)c3c(-c4ccccc4)noc3C)nnc2SC)cc1	i	.	.	.	.	.
Cc1csc(NC(=O)CSc2ncnc3c2cnn3-c2ccccc2Cl)n1	i	?	-16%	-7%	?	-5%
COc1cccc(-c2cccc(-c3nc(C(=O)NCc4ccc5c(c4)OCO5)cc4c3[C@H](CCO)N(S(=O)C(C)(C)C)C4)c2)c1 (stereo not given in full)	18µM*	16µM*	23%	?	?	-60%
CCOC(=O)c1ccc(N2C(=O)c3n[nH]c(-c4ccco4)c3C2c2ccc(C)cc2)cc1 (stereo not given)	28µM*	?	-5%	?	?	16µM*
Cc1[nH]c2ccccc2c1C1(O)C(=O)N(Cc2ccccc2)c2ccc(Br)cc21 (stereo not given)	i	?	-7%	?	?	-116%
O=C(Nc1ccc(F)cc1)c1cccc(N2CCCS2(=O)=O)c1	.	?	.	.	16%	-26%
C=CCn1c(O)c(N=NC(=S)Nc2cccc(OC)c2)c2ccccc21	i	-25%	-3%	-42%	?	-23%
Cc1ccc(C(C)C)cc1S(=O)(=O)NC1CC(C)(C)NC(C)(C)C1	?	6%	4%	-19%	8.9µM*	-40%
O=C(CCNc1ccc(F)cc1)c1cccc([N+](=O)[O-])c1	i	?	-11%	-23%	0%	-40%
Cc1ccc(NNC(=O)C(O)(c2cccc(C(F)(F)F)c2)c2cccc(C(F)(F)F)c2)cc1	i	?	-29%	-25%	3.2µM*	-114%
CN1CCN(c2nc(-c3ccc(Br)cc3)nnc2-c2ccccc2)CC1	i	-6%	25%	5%	8.9µM*	-15%
COc1cc(OC)cc(C2=Cc3ccc(OC)cc3C(CC(C)=O)N2c2ccc(C#CC3(O)CCCCC3)cc2)c1 (stereo not given)	?	.	0%	-27%	?	.

Compound activity as filed in PubChem.
